# Measured values taken from PubChem BioAssay AID1347416 (National Center for Advancing Translational Sciences (NCATS), 2020).
# In all, about 4,100 compounds went through this assay and about 1,600 (39%) were called active. Another 25% or so got no clear call; they are omitted. The list shows a part of the results. Values without a mark were called inactive. Calls follow the shape of the dose curve; as a rule, active = well fitted inhibition curve with a large enough effect; inconclusive = small, poorly fitted or top-dose-only effect; inactive = no such curve, though single readings can be large or run the other way.
# Assay: qHTS Validation assay for Inhibitors of Plasmodium falciparum Dd2 growth in vitro; also: nearly all actives have a fitted effect of over 70% in size
# Details: P. falciparum Dd2 in RBCs, SYBR Green growth, 72 h; series mostly up to 28.7 µM; activity change, negative = inhibition: at the top concentration
# Excerpt: Malaria, a parasitic disease spread to humans through the bite of a Plasmodium infected Anopheles mosquito, continues to be a global health burden affecting millions of people, with an estimated 228 million cases and 405,000 deaths in 2018. Concerns about safety and limitations of current antimalarial treatments strongly emphasize the need to develop new therapeutic options. The scarce number of chemotypes and validated drug targets with efficacy against the liver stage, have hindered development of new antimalarials. To address this, a chemoprophylactic drug discovery effort was conducted through a combined phenotypic high-throughput asexual blood stage and liver stage screen, providing a robust foundation to identify liver-stage active lead chemotypes. Compounds were initially screened against Plasmodium falciparum Dd2 strain parasites using a in vitro SYBRGreen-1 based 72 hr proliferation assay to identify novel chemotypes to advance to liver stage assays. NIH/NCATS Early Translation Branch Assay Submitter (PI): Anton Simeonov Ph.D.
# […] Assay Protocol: PROTOCOL TABLE (as described by Inglese et al., 2007) SEQUENCE No. (e.g., 1, 2, 3, etc.); PARAMETER (e.g., Cells, Incubation, Reagent, etc.); VALUE; DESCRIPTION SEQUENCE, Parameter, Description 1; Reagent; 3 uL complete malaria growth medium, 1536 TC treated Black clear bottom plate 2; Controls; 23 nL positive control artesunate (300 nM final) to column 1; Neutral control DMSO to columns 2-4 3; Compound; 23 nL of compounds in dose response concentration (29 uM to 0.5 nM final) 4; Reagent; 5 uL malaria infected red blood cells (2.5% hematocrit final, 0.3% parasitemia 5; Time; 72 hours at 37C (5% O2, 5% CO2, 90% N2; 95% Rh) 6; Reagent; 2 uL lysis buffer/SYBRGreen-1, 25 sec shake immediately following dispense 7; Time; ~16 hours at 37C (5% O2, 5% CO2, 90% N2; 95% Rh) 8; Detector; EnVision (PerkinElmer) bottom read at 485/14nm excitation and 535/25 nm emission NOTES (numbers refer to sequence above): 1; Complete Malaria Growth Media: 1X RPMI-1640 w/L-glutamine, 5.5g/L Albumax II, 367 uM Hypoxanthine, 25 mM HEPES, 0.25% Sodium Bicarbonate, 35 uM Gentamicin sulfate 2; Controls were added using the Kalypsis Pintool (Wako USA) equipped with 1536 pinhead 3; Compounds were added in a 7-point, titration with a high final concentration of 29 uM by Pintool from seven inter-plate titrations of library plates and two DMSO control plates at the beginning and end (see Yasgar et al., 2008). 4; Red blood cells infected with Plasmodium falciparum Dd2 parasites were used. 6; Lysis buffer: 20 mM Tris-HCl, 10 mM EDTA, 0.16% Saponin, 1.6% Triton-X, 10X SYBR Green. REFERENCE: Inglese J, Shamu CE, Guy RK. 2007. Reporting data from high-throughput screening of small-molecule libraries. Nat Chem Biol. doi:10.1038/nchembio0807-438 Yasgar A, Shinn P, Jadhav A, Auld D, Michael S, Zheng W, Austin CP, Inglese J, Simeonov A. 2008. Compound Management for Quantitative High-Throughput Screening. J Lab Autom 13:79-89. doi:10.1016/j.jala.2007.12.004
# % is scaled to controls: 0 for no effect and ±100 for the full control effect; potency is read from the fitted curve at half-maximal effect.
SMILES,Potency,"activity change, negative = inhibition"
CCC(O)(CC)C(=O)NN(C(=O)Nc1csc2c1CCCC2)c1ccccc1,2.99 µM (active),–
Cc1cc(NCc2ccco2)nc2cc(O)ccc12,6.68 µM (active),–
Cc1ccc(NC(=O)C2CCN(S(=O)(=O)c3ccc4[nH]c(=O)ccc4c3)CC2)cc1C,–,30.7%
CCOc1cc(C2CC(=O)NC3=C2C(=O)C(C(=O)OC)C(C)C3)cc(Br)c1O (stereo not given),6.68 µM (active),–
Cn1cccc1C(=O)N1CC[C@H](NC(=O)Nc2ccc(F)cc2F)[C@H]1C(=O)N[C@H](Cc1ccccc1)C(N)=O,–,35.9%
O=C(C1Cn2cccc2C(=O)N1Cc1ccccc1)N1CCN(c2ncccn2)CC1 (stereo not given),–,-10.5%
CCN(CC)CCNC(=O)c1ccc(NC(=O)c2ccc(S(=O)(=O)N3CCCCCC3)cc2)cc1,8.41 µM (active),–
Nc1nc(-c2ccccn2)nc(N)c1Cc1ccccc1F,13.3 µM (active),–
Cc1ccccc1C(=O)NC(CC(C)C)C(=O)OCC(=O)c1c(N)n(C)c(=O)n(C)c1=O (stereo not given),2.66 µM (active),–
Cc1cc(N(C)Cc2ccccc2)nc2cc(O)ccc12,2.37 µM (active),–
CCOc1ccc(C(=O)NCc2nc3cccnc3n2Cc2cccc(OC)c2)cc1,–,20.1%
Oc1cc2c(cc1CN1CCN(c3cccc(C(F)(F)F)c3)CC1)CCC2,0.944 µM (active),–
N[C@@H]1CN(c2ncccn2)C[C@H]1CO,–,0%
CCOc1cc2[nH]c(=O)n(Cc3ccc(C(=O)N4CCN(c5cccc(Cl)c5)CC4)cc3)c(=O)c2cc1OCC,–,23.4%
COc1ccc(N2CCN(c3cc(C4CC(N)C4)nc(N)n3)CC2(C)C)cc1 (stereo not given),2.99 µM (active),–
O=C(Nc1cnc2ccccc2c1)c1cccc(-n2cnnn2)c1,2.66 µM (active),–
CCn1nnc(NC(=O)c2ccc(C(C)(C)C)cc2)n1,9.44 µM (active),–
NC1CC(c2cc(N3CCCN(C(=O)c4ccoc4)CC3)ncn2)C1 (stereo not given),–,45.1%
CC(C)c1noc(-c2cn(C3CCN(C(=O)COc4ccccc4)CC3)nn2)n1,–,22.5%
CCN(CC)CCNC(=O)c1ccc(NC(=O)c2cn(-c3ccc(F)cc3)nc2-c2cccc(OC)c2)cc1,9.44 µM (active),–
COc1ccc(C2c3ccc(O)cc3Oc3ncn4nc(-c5ccncc5)nc4c32)cc1OC (stereo not given),15 µM (active),–
Cc1noc(C)c1-c1cc2c(cc(C)n2CCN(C)C)c(Nc2ccn(C)n2)n1,13.7 µM (active),–
CCCOC(=O)c1ccc(-c2c(C)noc2-c2ccc(OC)cc2O)o1,1.88 µM (active),–

SMILES,Potency,"activity change, negative = inhibition"
CC(=O)C1=C(c2ccccc2)N(C(C)=O)n2c(nnc2C2CCCCC2)S1,4.22 µM (active),–
COc1ccc(O)c(C(=O)c2cnc3c(c2)c(-c2ccc(F)cc2)c(C#N)c(=O)n3C)c1,5.96 µM (active),–
O=S(=O)(c1ccc(Cl)cc1)N1CCN(C(=S)Nc2ccccc2F)CC1,2.37 µM (active),–
COc1ccc2[nH]c(C[C@@H]3C[C@@H](C(C)C)[C@H](CNCc4cccnc4)C=C3C)nc2n1,19.3 µM (active),–
CCCCCCCNC(=O)C1(CC2CC(c3cccc(Br)c3)=NO2)CCN(C(=O)c2cc(OCC)c(OCC)c(OCC)c2)CC1 (stereo not given),10.6 µM (active),–
COc1ccccc1Nc1cnc2ccc(-c3ccc(OC)c(OC)c3)nn12,1.53 µM (active),–
COc1ccc(C(=O)/C=C/Nc2cc(C)ccn2)cc1,–,4.09%
COc1cc(O)c(C(CCN2CCCCC2)c2cc(OC)c(OC)c(OC)c2)c(OC)c1 (stereo not given),2.66 µM (active),–
COc1cc(/C=C(\C#N)c2nc3ccccc3[nH]2)ccc1OCc1ccc(F)cc1,5.31 µM (active),–
COc1cc(O)c(C(CCN2CCCCC2)c2ccc(N(C)C)cc2)c(OC)c1 (stereo not given),2.66 µM (active),–
Cc1cccc(OCC2(CNCc3cccnc3)C[C@@H](O)[C@@H](O)C2)n1 (stereo not given in full),–,26.5%
COCc1nc2nc(-c3ccccc3)c(Nc3ccc(F)cc3)cc2n1C,–,-2.2% [at 43.1 µM]
COc1cc(/C=C(\C#N)c2nc3ccccc3[nH]2)cc(Cl)c1OCc1ccccc1Cl,5.31 µM (active),–
Cc1ccc(CCNC(=O)C2CCN(C(=O)c3cc4c(=O)[nH]c(C)cn4n3)CC2)cc1,–,7.15%
CC1(c2ccccc2)CC(c2ccccc2)=Nc2nonc2N1 (stereo not given),5.31 µM (active),–
O=c1c2cc3c(nc2ncn1Cc1ccccc1F)CCCC3,–,0%
CCn1cc(C(=O)N2CCN(c3ccc(OC)cc3)CC2)c(=O)c2cc(S(=O)(=O)N3CCOCC3)ccc21,–,32.5%
O=C(NCC12CCC=C1N(CC1CC1)C(=O)CC2)Nc1cccc(F)c1 (stereo not given),–,3.63%
CN(C)c1ccc(CN2CCC3(C2)C(=NC2CCCC2)NC(=O)N3c2cccnc2)cc1 (stereo not given),–,-33.1%
O=C(O)CCC(=O)Nc1ccc(-n2ccc(C(F)(F)F)n2)cc1,–,57%
COc1ccc(OC)c(NC(=O)c2cc(-c3cc(Cl)ccc3O)n[nH]2)c1,4.73 µM (active),–
COc1ccc(CNC(=O)CCc2c(C)nn(-c3ccc(N4CCOCC4)nn3)c2C)cc1,–,24.5%
